Experimental data as given in PubChem BioAssay (NCATS).
Values joined by “and” are separate entries in the source; they are usually repeats but may differ in a detail not shown here. Equal entries are not always repeated. Inconclusive results are not listed. Active and inactive are the calls of the source. Calls come from the whole dose curve; as a rule, active = well fitted curve in the direction sought with a large enough effect; inconclusive = small, poorly fitted or top-dose-only effect, or another doubt; inactive = no such curve, though single readings can be large; an effect the other way counts as inactive or inconclusive.

Tests used:
[1] = Viability qHTS for spleen associated tyrosine kinase inhibitor (SYKi) naive MV4-11 cells (AID 1963823); note: nearly all actives have a fitted effect of over 40% in size
In short: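 qHTS, SYK inhibitor-naive MV4-11; 500 cells/well; 72 hr compound exposure, 37 C; CellTiter-Glo added, 10 min RT; luminescence read.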

[2] = Viability qHTS for spleen associated tyrosine kinase inhibitor (SYKi) drug resistant MV4-11 cells (AID 1963824); note: nearly all actives have a fitted effect of over 35% in size
In short: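 SYK-inhibitor-resistant MV4-11 AML cells were seeded at 500 per well onto compound and cultured 72 hours (37 °C, 5% CO2). CellTiter-Glo was then added, and after 10 min at room temperature, luminescence gave viability.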

[3] = Quantitative highthroughput screen to assess conditional lethalithy of SEM cells grown in Human Plasma-Like Medium with dialyzed fetal bovine serum (HPLM+ds) (AID 1963882); note: nearly all actives have a fitted effect of over 35% in size; for Viability: series mostly up to about 46 µM
In short: (§1)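 Each medium arm—HPLM with 10% dialyzed FBS, or RPMI1640 with 5 mM glucose and 10% untreated or dialyzed FBS—was screened against an 11-point, 3-fold compound titration for 48 h at 37 °C, with CellTiter-Glo luminescence as endpoint.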

[4] = Quantitative highthroughput screen to assess conditional lethalithy of SEM cells grown in RPMI1640 with unreated serum (RPMI+s) (AID 1963883); note: nearly all actives have a fitted effect of over 35% in size;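 for Viability: 100% = DMSO wells and 0% = empty wells without cells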
In short: as §1

[5] = Quantitative highthroughput screen to assess conditional lethalithy of SEM cells grown in RPMI1640 with dialyzed fetal bovine serum (RPMI+ds) (AID 1963884); note: nearly all actives have a fitted effect of over 35% in size;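 for Viability: series mostly up to about 46 µM; 100% = DMSO control wells and 0% = empty wells without cells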
In short: as §1

[6] = Cellular viability qHTS for adrenocortical cancer (ACC) cell line SW-13 (AID 1963989); settings: SW-13 ACC cells viability, CellTiter-Glo, 48 h; activity (max response): active compounds read low; note: nearly all actives have a fitted effect of over 65% in size;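 for activity (max response): cells grown in serum-free medium with ITS supplement; % is set by controls: 0 for no effect and ±100 for the full control effect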
In short: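 48 h treatment, SW-13 in ITS/DMEM serum-free; doses up to 46 uM; readout CellTiter-Glo luminescence; curve fit four-parameter logistic.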

[7] = Cellular viability qHTS for adrenocortical cancer (ACC) cell line NCI-H295R (AID 1963990); note: nearly all actives have a fitted effect of over 60% in size
In short: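 Compound titrations (up to 46 uM final) are applied to NCI-H295R cultures for 48 h at 37C. Viable cell number is estimated by CellTiter-Glo signal, normalised to DMSO and doxorubicin controls.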
Potency is the fitted concentration of half-maximal effect.

CN(c1ncccc1CNc1nc(Nc2ccc3c(c2)CC(=O)N3)ncc1C(F)(F)F)S(C)(=O)=O
active: Potency [1] 0.366 µM | Potency [2] 0.731 µM | Potency [3] 2.96 µM | Potency [4] 2.64 µM | Potency [5] 1.05 µM | Potency [6] 31.6 µM

Clc1cc(Cl)cc(CNc2ncncc2-c2ccc3c(c2)OCO3)c1
active: Potency [1] 20.6 µM | Potency [2] 9.34 µM | Potency [4] 26.4 µM | Potency [6] 10 µM | Potency [7] 3.55 µM

CCc1nc(C(N)=O)c(Nc2ccc(N3CCC(N4CCN(C)CC4)CC3)c(OC)c2)nc1NC1CCOCC1
active: Potency [1] 9 nM and 18.6 nM | Potency [2] 11.4 nM and 26.3 nM | Potency [4] 0.295 µM | Potency [5] 0.209 µM | Potency [6] 17.8 µM | Potency [7] 2.82 µM

Cc1ccc(-n2nc(C(C)(C)C)cc2NC(=O)NCc2cc(F)ccc2Oc2ccc3c(cnn3CCO)c2)cc1
active: Potency [1] 9.34 µM | Potency [2] 10.3 µM | Potency [6] 17.8 µM

O=C(/C=C/c1cccnc1)NCCCCC1CCN(C(=O)c2ccccc2)CC1
active: Potency [1] 0.0053 µM | Potency [2] 0.0053 µM | Potency [6] 0.0126 µM

COc1cnc(NS(=O)(=O)c2ccc(N)cc2)nc1
active: Potency [1] 0.0012 µM
inactive: Potency [2] | Potency [3] | Potency [4] | Potency [5] | activity (max response) [6] 10.3%

COc1cc(C(=O)N2CCC(N3CCN(C)CC3)CC2)ccc1Nc1ncc2c(n1)N(C)c1ccccc1C(=O)N2C
active: Potency [1] 461 nM and 1.32 µM | Potency [2] 651 nM and 1.18 µM | Potency [3] 3.72 µM | Potency [7] 12.6 µM

CN(C)Cc1cccc(N=C(c2ccccc2)c2c(O)[nH]c3cc(C(=O)N(C)C)ccc23)c1
inactive: Potency [7]
active: Potency [1] 2.95 µM | Potency [2] 7.42 µM | Potency [3] 16.6 µM | Potency [4] 7.43 µM | Potency [5] 10.5 µM

NC(=O)Nc1sc(-c2ccc(F)cc2)cc1C(N)=O
inactive: activity (max response) [6] -22.4%
active: Potency [1] 1.86 µM | Potency [2] 3.32 µM | Potency [3] 16.6 µM | Potency [4] 1.32 µM | Potency [5] 14.8 µM | Potency [7] 25.1 µM

CC(C)C(=O)OCC(=O)[C@@]12O[C@H](C3CCCCC3)O[C@@H]1C[C@H]1[C@@H]3CCC4=CC(=O)C=C[C@]4(C)[C@H]3[C@@H](O)C[C@@]12C
inactive: activity (max response) [6] -10.3%
active: Potency [1] 5.9 µM | Potency [2] 2.95 µM

COC(=O)C1=C(C)NC(c2ncc(F)cc2F)=N[C@H]1c1ccc(F)cc1Cl
inactive: activity (max response) [6] -9.49%
active: Potency [1] 20.9 µM | Potency [2] 9.34 µM

Cc1cccc(C)c1NC(=O)CN1CCN(CCCC(c2ccc(F)cc2)c2ccc(F)cc2)CC1
active: Potency [1] 10.6 µM | Potency [2] 8.41 µM
inactive: activity (max response) [6] -13.9%

CCOc1ccn(-c2ccc(F)cc2)c(=O)c1C(=O)Nc1ccc(Oc2ccnc(N)c2Cl)c(F)c1
active: Potency [1] 366 nM and 525 nM | Potency [2] 580 nM and 1.05 µM | Potency [3] 1.48 µM | Potency [4] 3.32 µM | Potency [5] 2.09 µM | Potency [7] 14.1 µM

Nc1ncnc2c1nc(Cl)n2[C@@H]1O[C@H](CO)[C@@H](O)[C@@H]1O
active: Potency [1] 2.35 µM | Potency [2] 2.95 µM | Potency [3] 11.8 µM | Potency [5] 8.33 µM

Cn1c2ccccc2c2c3c(c4c5ccccc5n(CCC#N)c4c21)CNC3=O
active: Potency [1] 0.0651 µM | Potency [2] 0.259 µM | Potency [3] 0.372 µM | Potency [4] 0.526 µM | Potency [5] 0.418 µM | Potency [7] 3.55 µM

Cn1c(=O)c(F)c(Nc2ccc(I)cc2F)c2c(=O)n(C[C@@H](O)CO)cnc21
active: Potency [1] 0.0332 µM | Potency [2] 0.0235 µM | Potency [4] 6.62 µM | Potency [5] 2.09 µM

CC1(C)CCC2=C(O1)c1ccccc1C(=O)C2=O
active: Potency [1] 8.33 µM | Potency [2] 7.42 µM | Potency [3] 26.4 µM | Potency [4] 26.4 µM | Potency [5] 18.7 µM | Potency [6] 15.8 µM | Potency [7] 8.91 µM

O=C(/C=C/C#Cc1cccc(NS(=O)(=O)c2ccccc2)c1)NO
active: Potency [1] 0.407 µM | Potency [2] 0.363 µM | Potency [6] 8.02 µM

CC(=O)Oc1cccc(O)c1
inactive: Potency [1] | Potency [2] | activity (max response) [6] 7.39%

CC(C)n1nc(-c2ccc3oc(N)nc3c2)c2c(N)ncnc21
active: Potency [1] 36.6 nM and 29.5 nM | Potency [2] 73.1 nM and 46.8 nM | Potency [3] 0.0332 µM | Potency [4] 0.0469 µM | Potency [5] 0.469 µM | Potency [6] 0.1 µM | Potency [7] 0.0708 µM
